# Experimental data as given in the supplement of paper PMC11732987, “Enantioselective OTUD7B fragment discovery through chemoproteomics screening and high-throughput optimisation” (Communications Chemistry, 2025).
# Unmarked numbers belong to inactive results.
# What was measured:
# Assay in all cases: log2 ratio of Biotin-Ahx-Ub-VS probe labelling (fragment/DMSO); higher = less target engagement (more negative = stronger competition), active = hit call of the paper (q ≤ 0.05, log2 ratio ≤ -1)
# Details in all cases: compound concentration: 200 uM; treatment time: 3 h
# OTUD6B = target: T1, OTUD6B (UniProt Q8N6M0)
# T1 sequence (whole entry): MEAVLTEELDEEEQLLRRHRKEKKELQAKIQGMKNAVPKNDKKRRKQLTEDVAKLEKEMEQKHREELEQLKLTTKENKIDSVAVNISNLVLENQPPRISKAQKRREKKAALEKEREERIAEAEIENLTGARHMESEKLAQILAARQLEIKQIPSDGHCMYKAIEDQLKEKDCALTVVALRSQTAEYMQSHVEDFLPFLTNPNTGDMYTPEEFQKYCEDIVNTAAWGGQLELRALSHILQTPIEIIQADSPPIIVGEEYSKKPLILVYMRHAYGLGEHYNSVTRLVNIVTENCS
# In short: (§1)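 HEK293T lysate (495 µg per sample, in Tris/CHAPS/IGEPAL buffer with protease inhibitors) was treated in triplicate with fragment at 200 µM or with DMSO for 3 h. It was then treated with Biotin-Ahx-Ub-VS (0.5 µM final) for 1 h. Labelled DUBs were NeutrAvidin-enriched, digested with LysC and trypsin, and run by diaPASEF LC-MS/MS. Spectronaut label-free quantities were global-median-normalised. Values are average log2 ratios fragment/DMSO by unpaired t-test, using proteins with ≥2 unique peptides.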
# OTUD7B = target: T2, OTUD7B (UniProt Q6GQQ9)
# T2 sequence (whole entry): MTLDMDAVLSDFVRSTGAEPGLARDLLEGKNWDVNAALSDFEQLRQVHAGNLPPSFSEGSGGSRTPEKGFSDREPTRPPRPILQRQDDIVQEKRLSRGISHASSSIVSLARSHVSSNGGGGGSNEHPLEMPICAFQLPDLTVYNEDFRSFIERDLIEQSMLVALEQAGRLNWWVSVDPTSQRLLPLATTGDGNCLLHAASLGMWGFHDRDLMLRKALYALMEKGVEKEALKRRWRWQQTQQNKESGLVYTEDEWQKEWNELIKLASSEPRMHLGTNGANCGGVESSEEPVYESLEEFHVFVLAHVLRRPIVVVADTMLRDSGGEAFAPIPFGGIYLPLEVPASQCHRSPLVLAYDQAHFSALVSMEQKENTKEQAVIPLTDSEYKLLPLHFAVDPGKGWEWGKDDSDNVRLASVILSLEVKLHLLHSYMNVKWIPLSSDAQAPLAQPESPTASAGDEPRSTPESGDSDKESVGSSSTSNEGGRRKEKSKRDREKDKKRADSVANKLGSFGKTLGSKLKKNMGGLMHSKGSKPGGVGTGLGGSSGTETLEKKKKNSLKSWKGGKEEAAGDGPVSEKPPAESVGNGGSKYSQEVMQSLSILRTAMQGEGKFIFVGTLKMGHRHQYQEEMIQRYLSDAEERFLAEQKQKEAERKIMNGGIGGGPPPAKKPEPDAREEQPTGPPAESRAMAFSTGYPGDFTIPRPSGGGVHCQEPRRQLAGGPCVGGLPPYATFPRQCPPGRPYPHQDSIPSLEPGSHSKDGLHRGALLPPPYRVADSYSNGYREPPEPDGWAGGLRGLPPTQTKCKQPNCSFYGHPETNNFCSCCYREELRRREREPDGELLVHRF
# In short: as §1
# PRPF8 = PRPF8 (UniProt Q6P2Q9)
# In short: as §1
# PSMD7 = target: T3, PSMD7 (UniProt P51665)
# T3 sequence (whole entry): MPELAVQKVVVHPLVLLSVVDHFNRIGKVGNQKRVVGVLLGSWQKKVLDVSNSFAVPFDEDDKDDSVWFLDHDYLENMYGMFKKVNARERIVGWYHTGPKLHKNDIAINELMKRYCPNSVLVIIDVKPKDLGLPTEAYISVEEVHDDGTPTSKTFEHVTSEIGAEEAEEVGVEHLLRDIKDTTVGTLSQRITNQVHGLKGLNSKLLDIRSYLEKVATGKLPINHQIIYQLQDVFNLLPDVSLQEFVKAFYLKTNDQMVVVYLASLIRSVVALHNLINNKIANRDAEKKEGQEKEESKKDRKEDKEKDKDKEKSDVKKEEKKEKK
# In short: as §1
# UCHL1 = UCHL1 (UniProt P09936)
# Sequence of UCHL1 (P09936 whole entry, looked up): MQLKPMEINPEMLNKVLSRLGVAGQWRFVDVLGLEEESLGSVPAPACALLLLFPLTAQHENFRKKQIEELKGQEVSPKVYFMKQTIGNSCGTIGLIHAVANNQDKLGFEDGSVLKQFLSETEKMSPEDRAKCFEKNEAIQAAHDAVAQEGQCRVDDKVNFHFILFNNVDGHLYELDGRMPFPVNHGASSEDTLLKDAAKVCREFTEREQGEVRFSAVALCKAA
# In short: as §1
# UCHL3 = target: T4, UCHL3 (UniProt P15374)
# T4 sequence (whole entry): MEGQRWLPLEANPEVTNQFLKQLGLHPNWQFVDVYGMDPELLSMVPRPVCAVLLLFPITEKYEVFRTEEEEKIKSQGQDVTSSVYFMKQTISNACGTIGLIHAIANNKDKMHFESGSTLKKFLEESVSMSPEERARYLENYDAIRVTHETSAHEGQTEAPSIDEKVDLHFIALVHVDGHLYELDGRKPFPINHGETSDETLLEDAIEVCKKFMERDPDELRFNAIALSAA
# In short: as §1
# UCHL5 = target: T5, UCHL5 (UniProt Q9Y5K5)
# T5 sequence (whole entry): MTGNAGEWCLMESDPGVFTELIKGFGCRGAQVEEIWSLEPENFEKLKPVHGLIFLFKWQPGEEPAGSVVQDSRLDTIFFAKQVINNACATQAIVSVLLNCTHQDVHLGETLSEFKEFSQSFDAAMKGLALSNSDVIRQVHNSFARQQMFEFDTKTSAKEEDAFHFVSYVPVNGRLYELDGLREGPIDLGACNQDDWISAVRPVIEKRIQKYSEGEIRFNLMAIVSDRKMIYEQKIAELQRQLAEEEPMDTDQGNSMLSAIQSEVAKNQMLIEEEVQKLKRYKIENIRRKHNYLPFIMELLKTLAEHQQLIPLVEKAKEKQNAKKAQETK
# In short: as §1
# USP10 = USP10 (UniProt Q14694)
# Sequence of USP10 (Q14694 whole entry): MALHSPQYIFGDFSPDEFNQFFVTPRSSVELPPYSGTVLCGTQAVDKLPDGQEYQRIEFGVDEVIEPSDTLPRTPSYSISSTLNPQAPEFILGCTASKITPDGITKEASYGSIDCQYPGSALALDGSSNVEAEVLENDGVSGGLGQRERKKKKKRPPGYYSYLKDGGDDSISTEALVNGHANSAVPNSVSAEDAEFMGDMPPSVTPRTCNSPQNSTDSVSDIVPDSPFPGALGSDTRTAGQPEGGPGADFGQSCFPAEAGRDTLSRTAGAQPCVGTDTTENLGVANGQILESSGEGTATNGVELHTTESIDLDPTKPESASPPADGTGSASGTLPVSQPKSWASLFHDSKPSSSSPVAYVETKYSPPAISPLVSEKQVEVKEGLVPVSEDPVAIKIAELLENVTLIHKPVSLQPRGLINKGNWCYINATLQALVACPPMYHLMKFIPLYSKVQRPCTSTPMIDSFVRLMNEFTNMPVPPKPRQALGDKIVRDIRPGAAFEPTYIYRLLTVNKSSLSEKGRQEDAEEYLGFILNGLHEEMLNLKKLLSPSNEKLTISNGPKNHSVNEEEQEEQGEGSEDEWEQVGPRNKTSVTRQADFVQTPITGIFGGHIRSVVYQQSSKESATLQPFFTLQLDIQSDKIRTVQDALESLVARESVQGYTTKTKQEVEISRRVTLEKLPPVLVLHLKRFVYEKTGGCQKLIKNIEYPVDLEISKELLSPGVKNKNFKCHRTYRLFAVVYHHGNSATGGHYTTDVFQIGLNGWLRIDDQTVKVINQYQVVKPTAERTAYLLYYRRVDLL
# In short: as §1
# USP15 = target: T6, USP15 (UniProt Q9Y4E8)
# T6 sequence (whole entry): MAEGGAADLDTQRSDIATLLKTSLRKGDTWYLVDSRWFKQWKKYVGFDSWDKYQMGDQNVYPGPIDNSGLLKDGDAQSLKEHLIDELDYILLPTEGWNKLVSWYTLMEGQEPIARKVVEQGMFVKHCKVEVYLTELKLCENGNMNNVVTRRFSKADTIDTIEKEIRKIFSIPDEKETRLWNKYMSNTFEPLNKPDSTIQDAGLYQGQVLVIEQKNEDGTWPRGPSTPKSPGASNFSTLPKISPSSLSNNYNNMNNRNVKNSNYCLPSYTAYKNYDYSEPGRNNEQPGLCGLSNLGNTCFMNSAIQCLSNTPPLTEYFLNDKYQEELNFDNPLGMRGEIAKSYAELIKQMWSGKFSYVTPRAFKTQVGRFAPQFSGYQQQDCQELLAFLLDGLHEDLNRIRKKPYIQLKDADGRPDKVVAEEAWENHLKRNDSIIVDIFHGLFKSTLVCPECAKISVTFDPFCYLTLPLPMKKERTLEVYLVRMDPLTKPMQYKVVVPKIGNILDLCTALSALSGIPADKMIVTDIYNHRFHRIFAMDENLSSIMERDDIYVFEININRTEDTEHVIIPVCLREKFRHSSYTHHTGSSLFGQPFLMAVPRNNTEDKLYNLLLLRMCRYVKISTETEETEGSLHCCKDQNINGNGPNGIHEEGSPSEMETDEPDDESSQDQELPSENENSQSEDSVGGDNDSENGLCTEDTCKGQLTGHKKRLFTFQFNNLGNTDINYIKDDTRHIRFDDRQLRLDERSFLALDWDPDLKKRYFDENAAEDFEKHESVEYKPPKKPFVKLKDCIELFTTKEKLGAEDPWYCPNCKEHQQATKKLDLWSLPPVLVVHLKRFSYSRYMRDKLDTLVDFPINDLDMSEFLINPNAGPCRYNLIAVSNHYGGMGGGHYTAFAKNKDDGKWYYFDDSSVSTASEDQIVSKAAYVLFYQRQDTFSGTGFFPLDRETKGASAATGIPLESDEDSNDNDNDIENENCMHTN
# In short: as §1
# USP16 = USP16 (UniProt Q9Y5T5)
# Sequence of USP16 (Q9Y5T5 whole entry, looked up): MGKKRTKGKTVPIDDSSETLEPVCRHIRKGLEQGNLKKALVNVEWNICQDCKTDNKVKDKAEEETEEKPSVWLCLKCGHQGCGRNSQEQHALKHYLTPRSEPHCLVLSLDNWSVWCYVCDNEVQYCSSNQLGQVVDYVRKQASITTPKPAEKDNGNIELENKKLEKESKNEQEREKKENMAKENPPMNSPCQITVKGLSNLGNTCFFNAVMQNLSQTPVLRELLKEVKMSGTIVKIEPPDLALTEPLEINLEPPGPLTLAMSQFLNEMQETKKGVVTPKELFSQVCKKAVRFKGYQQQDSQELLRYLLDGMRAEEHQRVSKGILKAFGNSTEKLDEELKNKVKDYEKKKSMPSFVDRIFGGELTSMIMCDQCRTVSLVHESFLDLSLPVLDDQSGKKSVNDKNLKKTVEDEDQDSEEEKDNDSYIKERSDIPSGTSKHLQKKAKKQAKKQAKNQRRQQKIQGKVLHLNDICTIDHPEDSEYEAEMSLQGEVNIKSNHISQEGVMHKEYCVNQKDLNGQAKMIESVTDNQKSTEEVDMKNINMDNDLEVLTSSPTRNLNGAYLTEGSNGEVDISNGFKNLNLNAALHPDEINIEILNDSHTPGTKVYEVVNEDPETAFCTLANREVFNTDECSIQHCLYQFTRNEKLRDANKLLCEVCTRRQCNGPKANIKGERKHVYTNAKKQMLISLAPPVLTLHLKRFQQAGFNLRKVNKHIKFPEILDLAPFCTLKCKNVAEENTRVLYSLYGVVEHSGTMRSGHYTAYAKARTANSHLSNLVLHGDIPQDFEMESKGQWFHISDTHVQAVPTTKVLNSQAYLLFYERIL
# In short: as §1
smiles,measurement,setting,value
Cc1ccccc1OCC(=O)N1CCN(C(=O)CCl)CC1,log2 ratio of Biotin-Ahx-Ub-VS probe labelling,OTUD6B,-0.157
same,log2 ratio of Biotin-Ahx-Ub-VS probe labelling,OTUD7B,-0.203
same,log2 ratio of Biotin-Ahx-Ub-VS probe labelling,PRPF8,0.281
same,log2 ratio of Biotin-Ahx-Ub-VS probe labelling,PSMD7,0.113
same,log2 ratio of Biotin-Ahx-Ub-VS probe labelling,UCHL1,-1.52 (active)
same,log2 ratio of Biotin-Ahx-Ub-VS probe labelling,UCHL3,0.461
same,log2 ratio of Biotin-Ahx-Ub-VS probe labelling,UCHL5,-0.137
same,log2 ratio of Biotin-Ahx-Ub-VS probe labelling,USP10,-0.173
same,log2 ratio of Biotin-Ahx-Ub-VS probe labelling,USP15,-0.416
same,log2 ratio of Biotin-Ahx-Ub-VS probe labelling,USP16,-0.973
